Screening results: PubChem BioAssay, several laboratories
Most compounds without a hit are left out; they make up all but 2.4% or so of the library.
SENP6 block – SENP6 protease inhibition; AID 2599; Recombinant SENP6 catalytic domain, aminoluciferin luminescence; 330,000 compounds, 1.8% hits; inhibition, % at 10 µM; Q9GZR1;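 active means inhibition above about 50% at the single tested dose, limit read from the data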;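 further: plate controls were DMSO wells with enzyme for no effect and DMSO wells lacking enzyme for full effect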
SENP8 block-1 – SENP8 (human) protease inhibition; inhibition, % at 20 µM; recombinant SENP8, Nedd8 substrate fluorescence; 360,000 compounds, 0.64% hits; Q96LD8; AID 602440; in the data active means inhibition mostly above about 40%, no sharp cut-off; inactive means mostly below about 27%
Target sequence (Q96LD8 whole entry, looked up): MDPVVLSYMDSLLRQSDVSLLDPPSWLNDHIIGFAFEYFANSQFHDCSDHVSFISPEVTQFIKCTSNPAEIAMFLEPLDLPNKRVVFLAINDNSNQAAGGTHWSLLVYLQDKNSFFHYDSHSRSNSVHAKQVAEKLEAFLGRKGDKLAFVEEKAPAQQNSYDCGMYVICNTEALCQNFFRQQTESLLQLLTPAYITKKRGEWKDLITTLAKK
Platelet DG rel – modulates dense granule release in human platelets | human platelet-rich plasma, SFLLRN dense granule ATP release, luminescence | inhibition, %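 (compounds screened at 7.5 µM in platelet-rich plasma)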 | 300,000 compounds, 0.22% hits;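 active means mean replicate score, as percent of positive control, at or above 50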
SENP8 block-2 – blocks the human protease SENP8. purified SENP8, Z-RLRGG-aminoluciferin cleavage, luminescence. inhibition, % at 10 µM. 330,000 compounds, 1.2% hits; in the data active means inhibition above about 50%
SENP7 inh – inhibitors of human SENP7 protease | recombinant SENP7, Z-RLRGG-aminoluciferin luminescence, 40 min | inhibition, % at 5 µM | 330,000 compounds, 1.5% hits | AID 434973;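 active means inhibition above about 50% at the single test dose, limit read from the data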;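 further: plate controls were DMSO with enzyme for no effect and no enzyme buffer wells for full effect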
SENP8 conf – human SENP8 inhibition, confirmed | shares compounds with SENP7 inh | Recombinant SENP8, Z-RLRGG-aminoluciferin luminescence, 60 min | inhibition, % at 12.5 µM | 6,200 compounds, 40% hits | AID 488912;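 active means mean inhibition across replicates above about 50%, limit read from the data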
SENP6 confirm – confirmation of human SENP6 protease inhibitors. shares compounds with SENP7 inh. 6,200 compounds, 58% hits. inhibition, % at 12.5 µM. recombinant SENP6, Z-RLRGG-aminoluciferin luminescence
SENP7 conf – human SENP7 inhibition, confirmed; shares compounds with SENP7 inh; recombinant SENP7, Z-RLRGG-aminoluciferin luminescence, 40 min; inhibition, % at 12.5 µM; 6,200 compounds, 69% hits
Casp3 SENP sel – inhibits human caspase-3 in SENP selectivity test; purified caspase-3, Z-DEVD-aminoluciferin luminescence, 60 min; inhibition, % at 12.5 µM; shares compounds with SENP7 inh; 6,200 compounds, 60% hits;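 active means mean inhibition above about 50%, limit read from the data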;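 further: plate controls were enzyme with DMSO for no effect and wells without caspase-3 for full effect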
Target sequence (P42574 28-227 limits assumed): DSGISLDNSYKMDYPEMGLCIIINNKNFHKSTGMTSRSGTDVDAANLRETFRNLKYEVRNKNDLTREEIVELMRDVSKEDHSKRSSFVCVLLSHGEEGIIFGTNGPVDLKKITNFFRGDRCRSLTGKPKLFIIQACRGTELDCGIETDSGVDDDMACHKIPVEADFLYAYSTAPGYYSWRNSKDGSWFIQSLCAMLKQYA
Luc interf – luminescence interference (SENP counter-screen). shares compounds with SENP7 inh. Pre-incubated SENP8/Z-RLRGG-aminoluciferin, luciferase luminescence interference. inhibition, % at 12.5 µM. 6,200 compounds, 39% hits. AID 488919;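 active means mean inhibition above about 50% when retested at one dose, limit read from the data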;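 further: plate controls were DMSO wells with completed reaction for no effect and substrate without enzyme for full effect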
Numbers without * were called inactive; · = no result given.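 How the source made its calls, unless noted: active means mean inhibition above about 50% in the one-dose retest (limit read from the data); inactive means the rest.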

SMILES | SENP6 block | SENP8 block-1 | Platelet DG rel | SENP8 block-2 | SENP7 inh | SENP8 conf | SENP6 confirm | SENP7 conf | Casp3 SENP sel | Luc interf
CCOc1ccc(OCCn2nnc3ccccc3c2=O)cc1 | 69* | -5 | 5 | 58* | 67* | 36 | 60* | 89* | 81* | 50*
Cc1ccc2nc(-c3ccc(NC(=O)Cc4cccs4)cc3)[nH]c2c1 | -18 | -263 | -5 | -3 | 7 | · | · | · | · | ·
CN(C)c1ccc(/C=C/C(=O)c2cccc(Br)c2)cc1 | 52* | -38 | -5 | 18 | 27 | 37 | 38 | 28 | 21 | 13
CCCC(=O)Nc1cccc(-c2nc3cc(C)c(C)cc3o2)c1 | 35 | -398 | · | 23 | 91* | 25 | 23 | 28 | 37 | 54*
Cc1cccc(C)c1-n1c(C)cc(/C=N\Nc2ccc([N+](=O)[O-])cn2)c1C | -5 | 37 | 4 | -7 | -6 | · | · | · | · | ·
Cc1ccc2nc(NC(=O)c3ccc(-c4nc5ccccc5s4)s3)sc2c1 | -4 | -207 | · | 3 | 1 | · | · | · | · | ·
CCOc1ccc(C(=O)N2CCC3(CC2)NCCc2[nH]cnc23)cc1OCC | -4 | 14 | -3 | -10 | 2 | · | · | · | · | ·
Cc1ccc(CNC(=O)C2CCC(=O)N(Cc3ccccc3F)C2)s1 (configuration not stated) | 0 | 10 | -16 | -6 | -17 | · | · | · | · | ·
COc1ccc2nc(NC(=O)c3ccc([N+](=O)[O-])o3)sc2c1 | 63* | -32 | 4 | 16 | 44 | 46 | 68* | 74* | 14 | 32
Cc1ccc(C(=O)N2NC(c3ccc(F)cc3)C3C(=O)N(c4ccc(C)cc4)C(=O)C32)cc1 (configuration not stated) | -4 | 15 | -8 | 0 | -10 | · | · | · | · | ·
N/C(=N\OC(=O)c1ccccc1Br)c1cccc([N+](=O)[O-])c1 | 85* | 24 | -2 | 66* | 82* | 59* | 52* | 83* | 51* | 66*
CCCCc1nc2cc(C(=O)N3CCCC3)ccc2o1 | 5 | 6 | 15 | -2 | 6 | · | · | · | · | ·
CCCCNC(=O)N1c2ccccc2CC1C (configuration not stated) | -4 | 8 | 3 | -4 | 2 | · | · | · | · | ·
O=C(Cn1c(=O)oc2ccccc21)N1CCCC1 | -10 | 15 | 4 | -5 | -2 | · | · | · | · | ·
O=C(OCc1ccccc1Cl)c1cccnc1Cl | 63* | 11 | 2 | 20 | 28 | 32 | 35 | 72* | 42 | 36
O=C(CCN1C(=O)S/C(=C/c2ccccc2)C1=O)Nc1ccc(C(=O)O)c(O)c1 | 57* | 5 | 4 | 45 | 10 | 60* | 55* | 74* | 32 | 65*
Cc1ccc(-c2nc(-c3ccccc3)no2)cc1 | 63* | 6 | 19 | 96* | 98* | 78* | 86* | 95* | 91* | 50*
COc1cc(C(O)c2nc(-c3cccs3)cs2)ccc1F (configuration not stated) | · | 7 | · | · | · | · | · | · | · | ·
C[C@@H]1CN([C@@H](C)CO)C(=O)c2cc(NC(=O)CCC(F)(F)F)ccc2O[C@H]1CN(C)S(=O)(=O)c1ccc(Cl)cc1 | 12 | 8 | · | 8 | 2 | · | · | · | · | ·
COc1cc2ccccc2cc1C(=O)Nc1ccc(O)cc1 | 63* | -89 | 3 | 44 | 57* | 8 | 37 | 87* | 60* | 3
COc1ccc(/C=C(/NC(=O)/C=C/c2ccccc2)C(=O)NCCCCCC(=O)O)cc1 | -11 | 37 | 5 | -4 | -5 | · | · | · | · | ·
COc1cc2cccc(OC)c(=O)c2c(O)c1OC | 14 | 5 | -3 | 6 | 1 | · | · | · | · | ·
Cc1ccsc1C(=O)Nc1nccs1 | 64* | 2 | 34 | 51* | 63* | 58* | 57* | 86* | 86* | 52*
CSc1ccccc1NC(=O)Nc1cccc(F)c1 | 86* | 6 | -1 | 69* | 83* | 87* | 86* | 98* | 79* | 68*
Cc1cc(C)c2nc(NC(=O)c3ccc([N+](=O)[O-])o3)sc2c1 | -11 | -8 | -1 | -7 | 10 | · | · | · | · | ·
